Laboratory results as given in ChEMBL document CHEMBL4513139, “CO-ADD screening of University of Strathclyde (UK) compounds”.
Potency and affinity values are given separately.

Legend:
[1] = tested on: Klebsiella pneumoniae; conditions: Concentration 32 ug.mL-1; ASSAY_TEST Inhibition of Bacterial Growth; detection method Absorption (OD600); MEDIA CAMHB; plate type 384well; NBS; CORNING #3640; time 18 hr
[2] = tested on: Candida albicans; conditions: 32 ug/mL
[3] = tested on: Cryptococcus neoformans; conditions: Concentration 32 ug.mL-1; ASSAY_TEST Inhibition of Fungal Growth; detection method Resazurin; Absorption (OD600-OD570); plate type 384well; NBS; CORNING #3640

Compound | Inhibition [1] [%] | Inhibition [2] [%] | Inhibition [3] [%]
CCOC(=O)c1cc(NC(=O)c2cc(NC(=O)c3sc(N)nc3C(F)(F)F)cn2C)cn1C | 7.86 | 4.58 | -88.19
CN(C)CCCNC(=O)c1cc(NC(=O)c2cc(NC(=O)c3ccc(C(=O)O)cc3)cn2C)cn1C.O=C(O)C(F)(F)F | 8.35 | 15.6 | -106.52
COc1cccc(C(=N)Nc2cc(C(=O)Nc3cc(C(=O)Nc4cc(C(=O)NCCCN5CCOCC5)n(C)c4)n(C)c3)n(C)c2)c1.O=C(O)C(F)(F)F.O=C(O)C(F)(F)F | 14.25 | 1.73 | -103.93
Cn1cc(NC(=O)c2cc(NC(=O)c3sc(N)nc3C(F)(F)F)cn2C)cc1C(=O)NCCN1CCOCC1.O=C(O)C(F)(F)F | -3.11 | 1.1 | -112.77
CC(=N)Nc1cc(C(=O)Nc2cc(C(=O)Nc3cc(C(=O)NCCN4CCOCC4)n(C)c3)n(C)c2)n(C)c1.O=C(O)C(F)(F)F.O=C(O)C(F)(F)F | 13.68 | 2.29 | -100.58
Cc1ncc(CNc2ccccc2F)c(N)n1 | 12.81 | 1.65 | -54.68
CN(C)CCCNC(=O)c1cc(NC(=O)c2cc(NC(=O)c3cc(NC(=N)N)cn3C)cn2C)cn1C.O=C(O)C(F)(F)F.O=C(O)C(F)(F)F | 7.81 | 2.03 | -105.56
Cn1cc(NC(=O)c2cc(NC(=O)c3cc(NC(=O)c4ccc(Cl)cc4Cl)cn3C)cn2C)cc1C(=O)NCCN1CCOCC1.O=C(O)C(F)(F)F | 11.99 | 9.71 | 9.62
CC(=O)Nc1cc(C(=O)Nc2cc(C(=O)Nc3cc(C(=O)NCCCN(C)C)n(C)c3)n(C)c2)n(C)c1.O=C(O)C(F)(F)F | 11.92 | 0.65 | -116.29
COc1cccc(C(=N)Nc2cc(C(=O)Nc3cc(C(=O)Nc4cc(C(=O)NCCCN(C)C)n(C)c4)n(C)c3)n(C)c2)c1.O=C(O)C(F)(F)F.O=C(O)C(F)(F)F | 5.64 | 0.48 | -103.02
CC(=O)Nc1cc(C(=O)Nc2cc(C(=O)Nc3cc(C(=O)NCCCN(C)C)n(CCC(C)C)c3)n(C)c2)n(C)c1.O=C(O)C(F)(F)F | -0.56 | 0.94 | -102.49
COc1cccc(C(=O)Nc2cc(C(=O)Nc3cc(C(=O)Nc4cn(CCCN(C)C)cn4)n(C)c3)n(C)c2)c1.O=C(O)C(F)(F)F | 3.02 | 3.2 | -93.96
CC(C)CCc1sc(N)nc1C(=O)Nc1cc(C(=O)Nc2cc(C(=O)NCCN3CCOCC3)n(C)c2)n(C)c1.O=C(O)C(F)(F)F | 5.14 | 4.42 | -77.2
CC(C)CCc1sc(NC(=O)c2cc(NC(=O)c3cc(NC(=O)c4ccc(C(=O)O)cc4)cn3C)cn2C)nc1C(=O)NCCCN(C)C.O=C(O)C(F)(F)F | -0.94 | 8.07 | -119.21
Cc1ncc(CNc2ccc(C(F)(F)F)cc2)c(N)n1 | 1.98 | 0.52 | -31.34
COc1cccc(/C=C/c2ccc(C(=O)Nc3cc(C(=O)Nc4cc(C(=O)NCCN(C)C)n(C)c4)n(C)c3)cc2)c1.O=C(O)C(F)(F)F | 26.76 | 28.1 | 101.07
COC(=O)CCC(=O)Nc1cc(C(=O)Nc2cc(C(=O)NCCC(=N)N)n(C)c2)n(C)c1.O=C(O)C(F)(F)F | 5.44 | 2.68 | -68.45
COc1cccc(C(=N)Nc2cc(C(=O)Nc3cc(C(=O)NCCC(=N)N)n(C)c3)n(C)c2)c1.O=C(O)C(F)(F)F.O=C(O)C(F)(F)F | 100.7 | 39.3 | 101.54
Cn1cc(NC(=O)c2cc(NC(=O)CCC(=O)O)cn2C)cc1C(=O)NCCN1CCOCC1.O=C(O)C(F)(F)F | 14.45 | 1.67 | -38.65
CC(C)c1sc(NC(=O)c2cc(NC(=O)c3cc(NC(=O)c4cnc(Cl)c(Cl)c4)cn3C)cn2C)nc1C(=O)NCCCN(C)C.O=C(O)C(F)(F)F | -2.83 | 7.37 | 12.34
Cc1ncc(CNc2ccc(Cl)cc2)c(N)n1 | 5.04 | -0.54 | -54.67
COC(=O)c1ccc(C(=O)Nc2cc(C(=O)Nc3cc(C(=O)NCCCN(C)C)n(C)c3)n(C)c2)cc1.O=C(O)C(F)(F)F | 6.59 | 1.31 | -107.28
COC(=O)CCC(=O)Nc1cc(C(=O)Nc2cc(C(=O)NCCCN(C)C)n(C)c2)n(C)c1.O=C(O)C(F)(F)F | -5.32 | 0.6 | -50.28
COC(=O)c1ccc(C(=O)Nc2cc(C(=O)Nc3cc(C(=O)NCCC(=N)N)n(C)c3)n(C)c2)cc1.O=C(O)C(F)(F)F | 7.16 | 5.42 | -78.85
COC(=O)c1ccc(C(=O)Nc2cc(C(=O)Nc3cc(C(=O)NCCN4CCOCC4)n(C)c3)n(C)c2)cc1.O=C(O)C(F)(F)F | 8.44 | 7.27 | -98.27
CN(C)CCCNC(=O)c1cc(NC(=O)c2cc(NC(=O)CCC(=O)O)cn2C)cn1C.O=C(O)C(F)(F)F | 6.24 | 0.85 | -54.8
CN(C)CCCNC(=O)c1cc(NC(=O)c2cc(NC(=O)c3cc4ccccc4cn3)cn2C)cn1C.O=C(O)C(F)(F)F | 12.4 | 3.58 | -81.77
Cc1ncc(CNc2cccc(F)c2)c(N)n1 | 9.56 | 1.91 | -50.34
Cc1ccc(S(=O)(=O)NCCc2cn(Cc3cnc(C)nc3N)nn2)cc1 | 1.07 | 3.05 | -48.53
Cc1ncc(Cn2cc(CC(N)C(=O)O)nn2)c(N)n1.Cl (stereo not given) | -13.87 | 2.15 | -37.7
